Assay results: publication PMC6792352, “Limited Chemical Structural Diversity Found to Modulate Thyroid Hormone Receptor in the Tox21 Chemical Library” (Environmental Health Perspectives, 2019)
Where two headings read alike, the source gives them in different places. Over roughly 7,300 compounds, “AC50” has its median near 90,000 nM; the lowest 2% begin near 20,000 nM. Some of the results follow.

Tested on: thyroid hormone receptor (endogenous TRα and TRβ)
Parameters: species or system GH3-TRE-Luc (rat pituitary); GH3-TRE-Luc luciferase reporter transactivation, agonist mode, qHTS; RXR ligands can also activate indirectly

O=C(O)Cc1cc(I)c(Oc2ccc(O)c(I)c2)c(I)c1 [Tiratricol]
AC50 (read-out: TR_LUC_GH3_Agonist_AC50, agonist mode, primary qHTS, 24 h): 0.000154 µM

Cc1ccc(O)cc1 [Cresol]
AC50 (read-out: TR_LUC_GH3_Agonist_AC50, agonist mode, primary qHTS, 24 h, TR_LUC_GH3_Agonist_AC50 (uM)): 25 µM
